# Sampled rows, rich in hits. Any-hit rate of the full collection: about 2.9%.
# MEKK2wt PB1 HTS: modulators of MEK5 binding to wildtype MEKK2, primary screen, biochemical, multiplex bead flow cytometry, Alexa488-MEK5; Alexa488-MEK5 binding to MEKK2 WT; actives lie on both sides; binding response (% of control), % at 10 µM; AID 1531, 2009; 290,000 tested, 1.1% active; in the data active means binding response below about 67% or above about 130%
# CRFR2-BP antag: antagonists of CRF-BP/CRF-R2 complex, primary screen, cell-based, HEK293, calcium dye fluorescence, uHTS. CRF-induced calcium fluorescence. 350,000 tested, 0.59% active. inhibition, % at 11.8 µM;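 active means inhibition of the ligand-induced calcium signal above about 50% at the single tested concentration, limit read from the data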
# MEKK3 PB1 HTS: modulators of MEKK3-MEK5 PB1 binding, primary screen, biochemical, wildtype MEKK3, multiplex bead flow cytometry, Alexa488-MEK5; Mitogen-activated protein kinase kinase kinase 3 (Homo sapiens), Q99759; bead-based flow cytometry, Alexa488-MEK5 binding to MEKK3; actives lie on both sides; 0 = blocked by unlabeled MEK5, 100 = vehicle; binding response (% of control), % at 10 µM; 290,000 tested, 1.4% active; AID 1529, 2009;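 active means binding response more than 3 SD above or below the average of its plate-row segment, actives on both sides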;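 further: Alexa488 bead fluorescence after subtracting the streptavidin-only scavenger bead signal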
# Target sequence (Q99759 whole entry, looked up): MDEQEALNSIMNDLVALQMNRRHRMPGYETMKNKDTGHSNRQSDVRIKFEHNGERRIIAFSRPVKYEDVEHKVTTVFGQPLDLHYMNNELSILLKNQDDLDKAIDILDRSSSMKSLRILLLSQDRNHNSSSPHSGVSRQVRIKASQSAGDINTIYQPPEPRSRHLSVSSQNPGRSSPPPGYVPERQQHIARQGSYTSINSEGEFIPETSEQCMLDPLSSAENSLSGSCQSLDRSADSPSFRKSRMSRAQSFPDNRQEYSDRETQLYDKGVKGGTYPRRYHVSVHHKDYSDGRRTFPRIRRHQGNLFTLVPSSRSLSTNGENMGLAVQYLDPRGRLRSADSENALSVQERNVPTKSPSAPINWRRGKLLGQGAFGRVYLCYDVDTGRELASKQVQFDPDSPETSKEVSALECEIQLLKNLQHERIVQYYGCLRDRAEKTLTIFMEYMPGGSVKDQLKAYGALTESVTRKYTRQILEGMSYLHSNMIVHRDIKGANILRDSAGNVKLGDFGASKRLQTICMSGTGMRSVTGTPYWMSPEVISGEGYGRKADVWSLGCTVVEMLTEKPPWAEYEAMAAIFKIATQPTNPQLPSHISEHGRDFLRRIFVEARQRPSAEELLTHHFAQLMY
# MEKK2mut PB1 HTS: MEK5 binding signal on mutant MEKK2 PB1, primary screen, biochemical, multiplex bead flow cytometry, Alexa488-MEK5; Alexa488-MEK5 binding to MEKK2 mutant; 290,000 tested, 0.35% active; percent response, % at 10 µM; in the data active means percent response above about 24%, passing the limit was not always enough
# ABCB6 inh 2: ABCB6 transporter inhibitors, primary screen, K562-ABCB6 cells, flow cytometry, MLPCN library | 360,000 tested, 0.19% active | fluorescence ratio to DMSO, % at 10 µM | K562-ABCB6 porphyrin accumulation, 1 h; active compounds read low;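 active means fluorescence ratio to DMSO below 75%, the collection mean minus 3 SD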;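 further: signal is porphyrin accumulated inside mitochondria; 100% equals median channel fluorescence of DMSO control wells; lower ratio means ABCB6 inhibition with less porphyrin fluorescence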
# CRFR2-BP ag: agonists of CRF-BP/CRF-R2 complex, primary screen, cell-based, HEK293, calcium dye fluorescence, uHTS | CRF-binding protein / CRF receptor 2 complex (human) | calcium dye fluorescence (FLIPR); percent of saturating CRF peptide response | activation, % at 13.2 µM | 350,000 tested, 0.46% active;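 active means activation of at least 50%, plus an integration ratio under a set limit after plate pattern correction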;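 further: plate controls were neutral control wells without compound for no effect and CRF at EC100 for full effect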
# MEKK2wt confirm: modulators of MEK5 binding to wildtype MEKK2, confirmation, biochemical, single concentration, multiplex bead flow cytometry. shares compounds with MEKK3 PB1 HTS. Alexa488-MEK5 binding to MEKK2 WT; actives lie on both sides. binding response (% of control), % at 10 µM. 5,900 tested, 2.4% active. AID 1892, 2009; in the data active means binding response below about 16% or above about 210%; inactive means in between
# MEKK2mut-MEK5: mutant MEKK2 PB1-MEK5 binding signal retest – biochemical, single concentration, multiplex bead flow cytometry, confirmation; 5,900 tested, 2% active; percent response, % at 10 µM; Alexa488-MEK5 binding to MEKK2 mutant; shares compounds with MEKK3 PB1 HTS; AID 1893, 2009; in the data active means percent response mostly above about 71%, no sharp cut-off; inactive means mostly below about 38%;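 further: higher means compound restores mutant binding toward wildtype level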
# MEKK3 confirm: MEKK3 wild-type PB1 binding to MEK5, inhibitors, confirmation, biochemical, bead multiplex flow cytometry, single concentration, wildtype; shares compounds with MEKK3 PB1 HTS; Alexa488-MEK5 binding to MEKK3; active compounds read low; binding response (% of control), % at 10 µM; 5,900 tested, 1.8% active;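 active means binding response below 72% of control, or above a set upper limit, though filed actives all read lower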;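 further: 100% = DMSO only wells and 0% = binding blocked by excess unlabeled MEK5; lower values mean stronger disruption of MEK5 binding to MEKK3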
# * marks the source's active call; other numbers are inactive results; i = inactive; . = not tested or not shown; [ ] = another dose, or the depositor's remark.
SMILES,MEKK2wt PB1 HTS,CRFR2-BP antag,MEKK3 PB1 HTS,MEKK2mut PB1 HTS,ABCB6 inh 2,CRFR2-BP ag,MEKK2wt confirm,MEKK2mut-MEK5,MEKK3 confirm
Cc1ccccc1-n1c(SCC(=O)N/N=C/C=C/c2ccccc2[N+](=O)[O-])nc2ccccc2c1=O,102,-2,134*,0,91,5,97,-7,104
Cc1ccc(CNC(=O)CCC(=O)Nc2nnc(C)s2)cc1,101,-3,102,0,96,-1,.,.,.
COc1ccc(C(CCN)c2ccc3c(c2)OCO3)cc1 (stereo not drawn),124,-12,102,28*,99,0,132,16,105
NC(=S)NN=C1Cc2cccc3cccc1c23,.,7,.,.,100,-4,.,.,.
O=c1[nH]c(-c2ccccc2)nc(-c2ccccc2)c1Cl,.,12,.,.,102,-2,.,.,.
COc1ccc(OCC(O)CNC(=O)c2ccccc2)cc1 (stereo not drawn),103,-3,96,3,95,-2,.,.,.
Cc1nc2ccccc2c2oc(C(=O)N3CCC(N4CCCCC4)CC3)cc12,138*,-20,112,26*,100,-1,144,42,97
OC(CNCCc1ccc(Cl)cc1)COc1cc(Cl)ccc1Cl (stereo not drawn),122,-26,107,26*,98,7,128,22,105
CS(=O)(=O)N1CCN(C(=O)Cc2cccs2)CC1,79,11,63*[inhibitor],-9,102,0,111,13,109
O=C(CCS(=O)(=O)c1ccccc1Cl)NCCC1=CCCCC1,103,6,102,6,98,-1,.,.,.
NC(=O)COc1ccc(-c2noc(COc3ccccc3[N+](=O)[O-])n2)cc1,119,8,132*,1,95,0,96,1,100
COC(=O)C1=C(C)N(CC2CC2)C(=NCc2cccc(Cl)c2)N[C@H]1c1ccccc1,125,-9,103,26*,104,6,132,14,107
O=C(Nc1ccc(-c2nc3ccccc3o2)cc1)c1ccc(N2CCOCC2)c([N+](=O)[O-])c1,108,-24,106,3,93,12,.,.,.
CC(C)C/C=C1\CCc2c([nH]c3ccccc23)C1=O,96,-6,102,-3,101,-1,.,.,.
OC(CN1CCCCC1)Cn1c2ccc(Cl)cc2c2cc(Cl)ccc21 (stereo not drawn),203*,-25,106,48*,92,4,202,63,112
CCOc1ccc(NC(=O)CN2CCN(CC(=O)Nc3cc(OC)cc(OC)c3)CC2)cc1,115,-2,113,25*,96,-1,105,-3,104
CCCc1cc(=O)[nH]c(SCC(=O)Nc2cc(S(=O)(=O)N3CCOCC3)ccc2Cl)n1,.,1,.,.,96,1,.,.,.
Cc1cc(C(=O)OCC(=O)N2CC(C)OC(C)C2)c(C)n1-c1ccccc1 (stereo not drawn),.,6,.,.,94,-3,.,.,.
CCN(CC)CC(O)Cn1c(C)c(-c2ccccc2)c2cc([N+](=O)[O-])ccc21 (stereo not drawn),174*,-7,110,30*,97,-1,165,43,111
Cc1nnc(N2CCC(C(=O)N3CCCCC3)CC2)c2nn(-c3ccc(Cl)cc3)c(C)c12,103,-2,99,-3,89,-1,.,.,.
CC(C)N(CCNCC(O)COc1ccc(C(C)(C)c2ccccc2)cc1)C(C)C (stereo not drawn),172*,-38,109,29,103,5,146,33,105
Cc1nn2c(NC(C)C)c3c(nc2c1-c1ccccc1)CCC3,98,7,98,0,99,-2,.,.,.
CN(C)CCN(C(=O)c1cccc2ccccc12)c1nc2cc3c(cc2s1)OCO3,137*,-26,111,23,106,0,137,21,103
CC(C)(C)C(Cn1ccnc1)NC(=O)c1ccc2nc(C3CC3)oc2c1 (stereo not drawn),96,4,88,-1,98,-1,.,.,.
CCOC(=O)CCC(=O)NCc1ccc2[nH]c(C)cc2c1,81,14,82*[inhibitor],-5,90,-1,94,0,100
SMILES,MEKK2wt PB1 HTS,CRFR2-BP antag,MEKK3 PB1 HTS,MEKK2mut PB1 HTS,ABCB6 inh 2,CRFR2-BP ag,MEKK2wt confirm,MEKK2mut-MEK5,MEKK3 confirm
Cc1cccc2nc(CSc3nc4ccc([N+](=O)[O-])cc4[nH]3)cn12,110,11,151*,0,91,-3,103,8,103
N#Cc1c(SCc2c(Cl)cccc2Cl)nc(N)[nH]c1=S,.,4,.,.,79,-2,.,.,.
Cc1cc(N2CCN(C)CC2)nc2ccc(NC(=S)NCCCN3CCc4ccccc4C3)cc12,173*,3,117,44,96,-3,142,25,102
CCc1ccc(C2=NNC(=Nc3cccc(S(=O)(=O)N(C)C)c3)SC2)cc1,104,-24,128*,0,100,-2,101,-2,103
Cc1ccc(S(=O)(=O)NCC(C)n2cncn2)cc1C (stereo not drawn),107,7,106,11,102,1,.,.,.
NCCc1c(-c2ccccc2)n(-c2ccccc2)c2ccccc12,197*,-128,108,62*,92,11,155,35,111
CCC(C)C(NS(=O)(=O)c1ccc(C)cc1)C(=O)O (stereo not drawn),83,35,98,-13,93,2,.,.,.
